Each structure is given as a SMILES string. Where “and” joins values, the source holds several entries; their conditions need not be identical. Equal entries are not always repeated. In all, about 650,000 compounds went through this assay and about 6,800 (1%) were called active. Rule as the data show it: active = activation above about 4.9%; inactive = the rest. The sample as a whole holds a higher share of actives than the screen did.

Chain of G-protein coupled receptor 151 (Homo sapiens) (Q8TDV0 whole entry, looked up): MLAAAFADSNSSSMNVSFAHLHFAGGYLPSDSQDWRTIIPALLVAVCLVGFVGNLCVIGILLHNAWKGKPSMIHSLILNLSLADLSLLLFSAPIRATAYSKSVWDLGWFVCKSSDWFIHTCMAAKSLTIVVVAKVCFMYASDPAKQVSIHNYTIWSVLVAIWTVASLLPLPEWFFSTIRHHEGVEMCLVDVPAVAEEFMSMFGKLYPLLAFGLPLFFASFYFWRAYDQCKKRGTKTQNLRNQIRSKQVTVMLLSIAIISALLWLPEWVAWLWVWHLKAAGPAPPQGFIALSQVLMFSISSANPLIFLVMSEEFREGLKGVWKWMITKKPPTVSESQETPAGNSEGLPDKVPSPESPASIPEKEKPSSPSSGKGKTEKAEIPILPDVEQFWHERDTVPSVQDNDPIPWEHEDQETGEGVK

The assay concerns the target G-protein coupled receptor 151 (Homo sapiens) (UniProt Q8TDV0). Put plainly: activates the human receptor GPR151, primary screen, cell-based, PathHunter beta-arrestin, luminescence (AID 1508602).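 Also: 0% = median of compound wells and 100% = cells with positive control.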 The conditions noted are these: PathHunter beta-arrestin GPR151 cells, at 11.2 µM, hits give high values.
As for `O=C(Nc1cc(Cl)cc(Cl)c1)c1ccc(F)c(S(=O)(=O)NCc2ccco2)c1`, the activation was 0.664% (inactive). The result for `CCOc1ccc(NC(=O)N2CCN(CC)CC2)cc1` reads 5.53% (active). The result for `CCOc1cc2c(cc1OCC)C(c1ccc(OC)c(C)c1)NCC2` (stereo not given) reads 0.975% (inactive); that for `O=C(NC1CCCCC1N1C(=O)CSC1=O)c1ccccc1F` (stereo not given), 0.048% (inactive). As to `COC(Cn1c(=S)[nH]c2cc3ccccc3cc2c1=O)OC`, the activation was 0.597% (inactive). With `COc1ccc(C(=O)NCC(=O)O)cc1[N+](=O)[O-]`, the activation was -1.88% (inactive).

Consider `CCC(CC)NCc1cc(OC)c(OC)cc1Br`, for which the activation is 0.484% (inactive).

For the compound `CCOC(=O)c1ccc(-n2c(C)c(C)n3c4c(=O)n(CC)c(=O)n(C)c4nc23)cc1`, the activation was 1.57% (inactive).

For `CSCCNc1nc2nonc2nc1NC1CC1`, the activation was 0.51% (inactive).

Consider `Cc1cccc(-n2nc3c(c2NC(=O)C2CCCC2)CS(=O)(=O)C3)c1C`, for which the activation is -1.12% (inactive).

Consider `COc1ccc(C=O)cc1OCc1ccc(F)cc1`, for which the activation was 4.92% (active). As for `CCNc1nc2ccc(C(=O)Nc3ccc(NC(C)=O)cc3)cc2s1`, the figure is -3.46% (inactive). Consider `O=C(CSc1ccc(F)cc1)Nc1ccccc1-c1nc2ccccc2s1`, for which the activation is -0.819% (inactive). The result for `COc1ccc(-c2cnn3ccc(Nc4ccc(O)cc4)nc23)c(OC)c1` reads -0.387% (inactive); that for `NC(=O)NC(=O)COC(=O)/C=C/c1ccccc1Cl`, 1.72% (inactive); that for `O=C1c2cccc([N+](=O)[O-])c2C(=O)N1c1ccc2ccccc2c1`, 0.404% (inactive). The result for `COc1cc(Nc2cc(N3CCN(c4ccc(F)cc4)CC3)c3noc4c3c2C(=O)c2ccccc2-4)cc(OC)c1OC` reads 5.65% (active); that for `OCCn1c(SCCSc2nc3ccccc3n2CCO)nc2ccccc21`, -0.408% (inactive); that for `CC(C)CCn1nnnc1CN1CCN(c2ccccc2F)CC1`, -0.0283% (inactive). Turning to `O=c1c2c3c(sc2nc(SCc2cccc(Br)c2)n1-c1ccccc1)CCC3`, the activation is 0.0499% (inactive).

For the compound `O=C(CCN(Cc1ccc(Cl)cc1)S(=O)(=O)c1ccc(Br)cc1)NO`, the activation was 0.218% (inactive).

On to `CCc1ccc(CN2CCc3nnc(-c4ccccc4)n3CC2)o1`, for which the activation is -0.804% (inactive).

On to `O=S(=O)(c1ccc(F)cc1)N1CCN(Cc2ccccc2F)CC1`, for which the activation is 0.53% (inactive). As to `O=C(Nc1cc([N+](=O)[O-])ccc1Cl)c1cc(Cl)ccc1Cl`, the activation is -0.475% (inactive). As for `O=C(/C=C/c1cccc([N+](=O)[O-])c1)Nn1c(-c2cccs2)nc2ccccc2c1=O`, the figure is 1.05% (inactive); as for `COc1ccc(C2=NN(C(=O)CSc3nnc(CNC(=O)c4ccc(S(=O)(=O)N(C)C)cc4)n3C)C(c3ccc(C)cc3)C2)cc1` (stereo not given), 1.11% (inactive).

As for `COC(=O)[C@@H]1CC(O)CN1C(=O)C12CC3CC(CC(C3)C1)C2` (stereo not given in full), the activation is 6.17% (active). The result for `O=C(NCCc1ccccc1)C(=O)NCCC1CCCCC1` reads -1.51% (inactive); that for `CC1(C(=O)Nc2cccc(C(F)(F)F)c2)CC2c3ccccc3C1c1ccccc12` (stereo not given), 6.33% (active). The result for `COc1ccc(C(=O)NCCc2ccc(F)cc2)cc1[N+](=O)[O-]` reads 0.474% (inactive).

`COc1nc(Nc2ccccc2)nc(-c2csc3ccccc23)n1`: the activation is -0.667% (inactive). The result for `O=C(NCc1nnc(SCC(=O)N2N=C(c3cccs3)CC2c2ccc(F)cc2)n1Cc1ccccc1)c1cccc(F)c1` (stereo not given) reads 5.02% (active). As to `CCOc1ccccc1OCCCNCc1ccccc1`, the activation was 0.0114% (inactive). Regarding `Cc1c(NC(=O)c2nn3c(C(F)(F)F)cc(-c4ccc(Cl)cc4)nc3c2Cl)c(=O)n(-c2ccccc2)n1C`, the activation is -1.62% (inactive).

As to `C=CSC1=C(C#N)C(c2cccc3ccccc23)CC(=O)N1` (stereo not given), the activation was 0.0614% (inactive). `CCOc1ccc(C2C(C(=O)Nc3ccc(C)c(F)c3)c3ccccc3C(=O)N2CCN2CCOCC2)cc1` (stereo not given): the activation is -1.65% (inactive).

For `CCN(CC)C(=O)C1CCCN(c2cc(N)nc(N)n2)C1` (stereo not given), the activation was 6.79% (active). The result for `Cc1ccc(NC(=O)c2c[nH]c(=O)[nH]c2=O)cc1S(=O)(=O)N1CCCCC1` reads -0.749% (inactive); that for `Cc1cc2nc(C3CCCCN3C(=O)c3cscn3)[nH]c2cc1C` (stereo not given), -0.0121% (inactive); that for `CCOC(=O)c1sc2nc(SCC(=O)N(C)Cc3ccccc3)n(Cc3ccc4c(c3)OCO4)c(=O)c2c1C`, 5.39% (active). In the case of `CC(C)(C)c1ccc(OCCCCNCCO)cc1`, the activation is 0.146% (inactive).

Regarding `CCCCNc1nc2c(c(=O)[nH]c(=O)n2C)n1CC(O)COC(C)C` (stereo not given), the activation is 0.097% (inactive).

Regarding `O=C(NC1CCCCCC1)c1ccc(NS(=O)(=O)c2cccs2)cc1`, the activation was 2.64% (inactive). The result for `O=C(COc1ccc(S(=O)(=O)Nc2ccc(F)cc2)cc1)NC1CCCC1` reads 1.64% (inactive).

For `COC(=O)CCCNC(=O)CC1C(=O)NCCN1Cc1ccc2ccccc2c1` (stereo not given), the activation was -0.306% (inactive). The result for `CCc1cccc(OCC(=O)Nc2ccc3c(c2)OCCO3)c1` reads -1.18% (inactive); that for `COCCNc1nc2nonc2nc1N1CCCC1c1nccs1` (stereo not given), 1.38% (inactive). As for `CCc1cc2c(=O)c(-c3ccc4c(c3)OCCCO4)coc2cc1OC(=O)N1CCOCC1`, the figure is 8.05% (active); as for `O=C(Nc1cccc(Oc2ccc(C(=O)O)c(C(=O)O)c2)c1)c1cccs1`, -1.23% (inactive).

Turning to `CCOc1ccc(C(=O)Nc2ccccc2I)cc1[N+](=O)[O-]`, the activation is 2.03% (inactive). Take `COCCNC(=S)N1CCN(c2ccccc2OC)CC1`: the activation was 12.1% (active).

Consider `Cn1c(SCC(=O)NCc2cccs2)nnc1C1CC1`, for which the activation was 0.896% (inactive). As for `CN1CCC[C@@H]1CCOC(C)(c1ccccc1)c1ccc(Cl)cc1` (stereo not given in full), the figure is -2.7% (inactive) and 3.67% (inactive). The result for `O=C1CCC(CCNCc2ccccc2)N1CCc1ccccc1F` (stereo not given) reads 1.45% (inactive); that for `Cc1cnc(C(=O)N2CCc3ccc(NC(=O)Cc4ccccc4F)cc3C2)cn1`, 1.39% (inactive); that for `O=C(NCCc1ccccn1)c1cn2ccsc2n1`, 0.225% (inactive). As for `COC(=O)c1oc2ccc(Br)cc2c1NC(C)=O`, the figure is 6.57% (active); as for `Nc1cccc(-c2ncc(C(=O)NC3CC3)s2)c1`, -0.0842% (inactive); as for `COc1ccccc1C(=O)N1CCNC(=O)C1CC(=O)Nc1ccc(Cl)cc1` (stereo not given), -1.89% (inactive). In the case of `CN(C)c1ccc(C=NCC(O)CN=Cc2ccc(N(C)C)cc2)cc1` (stereo not given), the activation is 0.679% (inactive).

Values taken from PubChem BioAssay AID1508602 (The Scripps Research Institute Molecular Screening Center, 2020).
